# Values joined by “and” are separate entries in the source; they are usually repeats but may differ in a detail not shown here. Identical values can stand only once. Records with an inconclusive call do not appear. Active and inactive are the calls of the source. Unless noted, the call rests on the fitted dose curve.
# Tests used:
# [1] = target: Bile acid receptor (Homo sapiens) (UniProt Q96RI1); assay: qHTS assay for small molecule agonists of farnesoid X receptor signaling (AID 588527); conditions: HEK293T FXR-UAS-bla, beta-lactamase ratio, 16 h; activation: stronger effect = higher value;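 further: series mostly up to about 77 µM; 0% = vehicle basal and 100% = reference agonist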
# In short: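 Quantitative HTS used FXR-UAS-bla HEK293T cells with 16 h compound incubation at 37 C. EC50 values came from concentration-response curves normalized to chenodeoxycholic acid.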
# [2] = target: Peroxisome proliferator-activated receptor delta (Homo sapiens) (UniProt Q03181); assay: qHTS assay for small molecule agonists of peroxisome proliferator-activated receptor delta signaling (AID 588534);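 further: 0% = DMSO basal wells and 100% = positive control agonist at 10 µM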
# In short: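 EC50 and efficacy values derive from Hill fits of a concentration series in a beta-lactamase reporter cell assay. Exposure is 18 hrs at 37 C, with CCF4 fluorescence as the readout.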
# [3] = target: Peroxisome proliferator-activated receptor gamma (Homo sapiens) (UniProt P37231); assay: qHTS assay for small molecule antagonists of peroxisome proliferator-activated receptor gamma signaling (AID 588537; active means well fitted inhibition curve with a large enough effect in the signal ratio, with a control signal flat, not every such curve was filed as active; the % refers to the signal ratio;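 further: reporter cells co-stimulated with 50 nM rosiglitazone agonist during compound treatment; % of control where 0% means no effect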)
# In short: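 Read-out: CCF4 fluorescence (ex 405, em 460/530 nm) after 2 h at RT. Cells were HEK293 carrying a UAS-bla reporter and treated 16 h at 37 C with compound plus rosiglitazone (50 nM final). Normalized to rosiglitazone and DMSO.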
# [4] = target: Thyroid hormone receptor beta (Homo sapiens) (UniProt P10828); assay: qHTS assay for small molecule agonists of thyroid hormone receptor beta signaling (AID 588545)
# In short: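 Agonist activity was read as beta-lactamase CCF4 fluorescence (405 ex, 460/530 em), scaled between DMSO (0%) and 10 nM T3 (100%), then Hill-fitted for EC50 and efficacy. HEK 293 TR-UAS-bla cells in 2% charcoal/dextran FBS medium were exposed 18 h at 37 C.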
# [5] = qHTS assay for small molecule antagonists of retinoid X receptor alpha signaling (AID 588546; active means well fitted inhibition curve with a large enough effect in the signal ratio, with a control signal flat, not every such curve was filed as active; the % refers to the signal ratio; further: potency means the concentration at half of the fitted maximal effect;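 on max response: cells stimulated with 9-cis-retinoic acid as agonist; on the % scale 0 is the no-effect control and ±100 the full control effect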); conditions: HEK293T RXRa-UAS-bla, beta-lactamase ratio, antagonist mode; measured here: W530 green channel, cytotoxicity proxy
# In short: (§1)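 Beta-lactamase reporter inhibition, read as CCF4 fluorescence ratio (ex 405, em 460/530 nm) after 2 h at RT. HEK293T UAS-bla cells, 2500/well, were stimulated with 9-cis-RA at 500 or 100 nM final alongside test compound for 18 h at 37 C.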
# [6] = target: Retinoic acid receptor RXR-alpha (Homo sapiens) (UniProt P19793); assay: as above; conditions: HEK293T RXRa-UAS-bla, beta-lactamase ratio, antagonist mode
# In short: as §1
# [7] = qHTS assay for small molecule activators of the p53 signaling pathway (AID 651743; active means well fitted activation curve with a large enough effect in the signal ratio, not every such curve was filed as active; the % refers to the signal ratio; further: potency means the concentration at half of the fitted maximal effect; on activation: series mostly up to about 92 µM; % of control where 0% means no effect); conditions: HCT-116 p53RE-bla, beta-lactamase FRET ratio, 16 h; activation: stronger effect = higher value
# In short: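 Reporter: beta-lactamase driven by p53 response elements, stably integrated in HCT-116 cells. Cells seeded at 4,000/well, 5 h preincubation, compound (DMSO) 16 h at 37 C; B/G FRET substrate 2 h RT; fluorescence intensity read.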
# [8] = qHTS assay for environmental chemicals that activate the Aryl hydrocarbon Receptor (AhR) signaling pathway (AID 651777; active means well fitted curve in the direction sought with a large enough effect; an effect the other way counts as inactive or inconclusive; further: nearly all actives have a fitted effect of over 15% in size; further: potency means the concentration at half of the fitted maximal effect; on activation: % of control where 0% means no effect); conditions: 1A2-DRE human hepatoma cells, luciferase, 24 h; activation: stronger effect = higher value
# In short: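 1A2-DRE human hepatoma reporter line; 1,200 cells/well; cmpd or DMSO 24 h, 37 C/5% CO2; One-Glo 30 min RT; luciferase lum.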
# [9] = target: Peroxisome proliferator-activated receptor alpha (Homo sapiens) (UniProt Q07869); assay: qHTS assay for small molecule agonists of the peroxisome proliferator-activated receptor alpha (PPARalpha) signaling pathway (AID 651778; active means well fitted curve in the direction sought with a large enough effect; an effect the other way counts as inactive or inconclusive; further: % of control where 0% means no effect); conditions: PathHunter PPARalpha complementation, chemiluminescence, 6 h; max response: stronger effect = higher value
# In short: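 Enzyme-fragment complementation assay in which ligand-bound PPARalpha translocates and forms an active enzyme that generates chemiluminescence. Cells were plated overnight, exposed to compound for 6 hr at 37 C, and then given detection reagent for 60 min at room temperature.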
# [10] = qHTS assay for small molecule agonists of the antioxidant response element (ARE) signaling pathway measured by Nrf2-dependant transcriptional activity (AID 720636; active means well fitted curve in the direction sought with a large enough effect in the repeat runs; an effect the other way counts as inactive or inconclusive;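 further: HepG2 cells with an ARE-driven luciferase reporter; % of control where 0% means no effect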)
# In short: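 Cells: ARE-luc HepG2 with Nrf2-responsive luciferase. Medium contained 1% dialyzed FBS. Compound exposure lasted 16 hr at 37 C and 5% CO2, followed by ONE-Glo luciferase detection.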
# [11] = qHTS assay for small molecule activators of the human pregnane X receptor (PXR) signaling pathway (AID 720659; call rule not given here; further: 0% is about no effect)
# [12] = target: Vitamin D3 receptor (Homo sapiens) (UniProt P11473); assay: qHTS assay for small molecule agonists of vitamin D receptor signaling (AID 588543);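 further: 0% = DMSO basal and 100% = reference agonist control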
# In short: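 Reporter cells (HEK293T, VDR-UAS-bla) were seeded in medium with 2% charcoal-stripped serum and incubated 5 h, then compounds in concentration series were added for 16 h at 37 °C. Stimulation was scaled between DMSO basal and 50 nM 1α,25-dihydroxyvitamin D3.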
# [13] = qHTS assay for small molecule agonists of the antioxidant response element (ARE) signaling pathway (AID 651741; active means well fitted activation curve with a large enough effect in the signal ratio; the % refers to the signal ratio; further: potency means the concentration at half of the fitted maximal effect; on activation: % of control where 0% means no effect)
# In short: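 HepG2 ARE-bla reporter cells, 2,000/well; 5 h settle at 37 C/5% CO2; compound pin transfer (23 nL, DMSO); 16 h at 37 C; LiveBLAzer B/G FRET substrate, 2 h RT; fluorescence intensity read.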
# [14] = qHTS assay for cell viability of HEK293 cells (AID 743288; active means well fitted curve in the direction sought with a large enough effect; an effect the other way counts as inactive or inconclusive; further: nearly all actives have a fitted effect of over 50% in size; further: potency means the concentration at half of the fitted maximal effect; on max response: on the % scale 0 is the no-effect control and ±100 the full control effect); conditions: ATP luminescence (CellTiter-Glo), 18 h; max response: stronger effect = lower value
# In short: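 Viable-cell counts were inferred from luciferase-based ATP content in HEK293 cells seeded at 2,000/well, pre-incubated ≥5 h, then dosed with DMSO-solubilised compounds for 18 h at 37 C.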
# [15] = qHTS assay for cell viability of the p53RE-bla HCT-116 cell line (AID 743292; active means well fitted curve in the direction sought with a large enough effect; an effect the other way counts as inactive or inconclusive; further: potency means the concentration at half of the fitted maximal effect; nearly all actives have a fitted effect of over 55% in size)
# In short: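 HCT-116 p53RE-bla cells seeded 4,000/well; 5 h at 37 C; compound (DMSO) added; 16 h at 37 C; CellTiter-Glo added, 30 min RT; luminescence read.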
# [16] = target: Nuclear receptor subfamily 1 group I member 2 (Rattus norvegicus) (UniProt Q9R1A7); assay: qHTS assay for small molecule activators of the rat pregnane X receptor (rPXR) signaling pathway (AID 651751; call rule not given here; further: 0% is about no effect); conditions: rPXR reporter cells, luciferase (One-Glo), 24 h
# [17] = MultiTox-Fluor Cytotoxicity Assay - LYMP1-001 - Live Cells (AID 947; active means well fitted curve in the direction sought with a large enough effect; an effect the other way counts as inactive or inconclusive;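 further: 0% = DMSO only and full inhibition = tetraoctylammonium bromide control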)
# [18] = qHTS assay for small molecule agonists of retinoid X receptor alpha signaling (AID 588544); conditions: HEK293T RXRa-UAS-bla, beta-lactamase reporter, 18 h; 530 nm emission
# [19] = qHTS assay for small molecule activators of the nuclear factor-kappa B (NF-kB) signaling pathway (AID 651749; active means well fitted activation curve with a large enough effect in the signal ratio; the % refers to the signal ratio; further: series mostly up to about 77 µM; % of control where 0% means no effect); conditions: NF-kB-bla ME-180 cells, beta-lactamase FRET ratio, 16 h; activation: stronger effect = higher value
# In short: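 NF-kB-bla ME-180 cells, 2,000/well; 23 nL compound or DMSO pinned; 16 hr, 37C/5% CO2; beta-lactamase FRET read-out.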
# [20] = target: Cytochrome P450 3A4 (Homo sapiens) (UniProt P08684); assay: qHTS Assay for Activators of Cytochrome P450 3A4 (AID 885; active means well fitted curve in the direction sought with a large enough effect; an effect the other way counts as inactive or inconclusive; further: nearly all actives have a fitted effect of over 65% in size)
# In short: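 Using 20nM recombinant human CYP3A4 in potassium phosphate (200mM), substrate Luciferin-PPXE at 25uM, luminescent luciferin detection followed a 60-min RT NADPH reaction; data scaled to 57 uM ketoconazole.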
# [21] = target: Nuclear receptor ROR-gamma (Homo sapiens) (UniProt P51449); assay: qHTS assay for small molecule antagonists of the retinoid-related orphan receptor gamma (ROR-gamma) signaling pathway (AID 651802; active means well fitted curve in the direction sought with a large enough effect; an effect the other way counts as inactive or inconclusive;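 further: CHO cells with doxycycline-induced ROR-gamma expression; luciferase reporter luminescence driven by ROR response element; series mostly up to about 92 µM; on the % scale 0 is the no-effect control and ±100 the full control effect; nearly all actives have a fitted effect of over 60% in size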)
# In short: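 Doxycycline-induced reporter activity in engineered CHO cells (TET-inducible ROR, RORE-LUC) was measured by luminescence after 16hr compound exposure at 37C.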
# Chain of Cytochrome P450 3A4 (Homo sapiens) (P08684 whole entry, looked up): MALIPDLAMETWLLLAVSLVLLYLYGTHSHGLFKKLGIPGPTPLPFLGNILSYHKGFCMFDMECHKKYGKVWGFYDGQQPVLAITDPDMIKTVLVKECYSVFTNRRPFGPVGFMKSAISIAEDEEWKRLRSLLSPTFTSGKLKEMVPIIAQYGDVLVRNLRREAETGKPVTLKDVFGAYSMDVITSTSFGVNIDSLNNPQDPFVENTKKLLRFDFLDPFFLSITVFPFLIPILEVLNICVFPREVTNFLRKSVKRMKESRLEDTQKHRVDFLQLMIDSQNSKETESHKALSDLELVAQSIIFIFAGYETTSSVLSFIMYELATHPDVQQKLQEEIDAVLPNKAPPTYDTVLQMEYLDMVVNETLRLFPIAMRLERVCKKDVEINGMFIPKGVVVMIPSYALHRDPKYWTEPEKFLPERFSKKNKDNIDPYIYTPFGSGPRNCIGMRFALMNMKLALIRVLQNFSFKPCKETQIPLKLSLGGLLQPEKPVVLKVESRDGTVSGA
# Chain of Peroxisome proliferator-activated receptor alpha (Homo sapiens) (Q07869 whole entry, looked up, the tested form may be a part): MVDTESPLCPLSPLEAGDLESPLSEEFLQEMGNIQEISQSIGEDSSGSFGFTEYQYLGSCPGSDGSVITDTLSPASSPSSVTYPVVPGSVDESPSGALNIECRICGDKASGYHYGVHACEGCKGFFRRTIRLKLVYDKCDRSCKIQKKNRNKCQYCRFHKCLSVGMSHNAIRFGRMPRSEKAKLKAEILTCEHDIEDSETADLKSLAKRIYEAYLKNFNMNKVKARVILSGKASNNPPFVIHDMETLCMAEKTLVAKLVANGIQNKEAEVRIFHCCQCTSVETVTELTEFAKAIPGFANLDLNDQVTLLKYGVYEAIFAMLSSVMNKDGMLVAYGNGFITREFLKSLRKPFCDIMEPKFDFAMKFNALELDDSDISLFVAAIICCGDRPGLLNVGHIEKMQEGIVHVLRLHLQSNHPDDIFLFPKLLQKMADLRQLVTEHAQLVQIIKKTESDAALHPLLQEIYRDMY
# Chain of Bile acid receptor (Homo sapiens) (Q96RI1 whole entry, looked up): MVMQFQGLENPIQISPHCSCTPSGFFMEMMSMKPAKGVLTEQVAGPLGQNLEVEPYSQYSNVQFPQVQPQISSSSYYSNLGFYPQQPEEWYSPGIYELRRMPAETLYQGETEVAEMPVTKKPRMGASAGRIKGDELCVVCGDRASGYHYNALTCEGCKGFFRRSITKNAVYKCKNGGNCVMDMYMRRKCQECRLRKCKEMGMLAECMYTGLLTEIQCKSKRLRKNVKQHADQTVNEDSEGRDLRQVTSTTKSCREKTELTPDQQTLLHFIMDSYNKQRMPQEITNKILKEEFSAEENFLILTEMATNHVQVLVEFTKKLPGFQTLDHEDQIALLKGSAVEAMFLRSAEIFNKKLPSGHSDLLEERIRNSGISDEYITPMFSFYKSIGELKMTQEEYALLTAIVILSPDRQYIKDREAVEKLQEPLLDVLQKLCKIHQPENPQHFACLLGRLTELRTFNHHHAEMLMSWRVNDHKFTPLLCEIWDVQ
# Chain of Vitamin D3 receptor (Homo sapiens) (P11473 whole entry, looked up): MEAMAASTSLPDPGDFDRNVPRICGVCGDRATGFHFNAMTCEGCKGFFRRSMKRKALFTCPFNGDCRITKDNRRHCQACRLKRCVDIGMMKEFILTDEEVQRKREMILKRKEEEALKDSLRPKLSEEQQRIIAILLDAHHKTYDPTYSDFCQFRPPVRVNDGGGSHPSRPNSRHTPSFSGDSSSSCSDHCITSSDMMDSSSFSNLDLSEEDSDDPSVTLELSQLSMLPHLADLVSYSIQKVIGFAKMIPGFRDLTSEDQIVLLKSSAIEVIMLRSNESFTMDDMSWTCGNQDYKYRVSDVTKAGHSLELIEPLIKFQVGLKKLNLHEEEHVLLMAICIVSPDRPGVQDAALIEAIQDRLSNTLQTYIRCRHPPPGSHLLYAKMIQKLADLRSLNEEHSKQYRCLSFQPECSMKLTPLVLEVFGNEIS
# Chain of Peroxisome proliferator-activated receptor delta (Homo sapiens) (Q03181 whole entry, looked up): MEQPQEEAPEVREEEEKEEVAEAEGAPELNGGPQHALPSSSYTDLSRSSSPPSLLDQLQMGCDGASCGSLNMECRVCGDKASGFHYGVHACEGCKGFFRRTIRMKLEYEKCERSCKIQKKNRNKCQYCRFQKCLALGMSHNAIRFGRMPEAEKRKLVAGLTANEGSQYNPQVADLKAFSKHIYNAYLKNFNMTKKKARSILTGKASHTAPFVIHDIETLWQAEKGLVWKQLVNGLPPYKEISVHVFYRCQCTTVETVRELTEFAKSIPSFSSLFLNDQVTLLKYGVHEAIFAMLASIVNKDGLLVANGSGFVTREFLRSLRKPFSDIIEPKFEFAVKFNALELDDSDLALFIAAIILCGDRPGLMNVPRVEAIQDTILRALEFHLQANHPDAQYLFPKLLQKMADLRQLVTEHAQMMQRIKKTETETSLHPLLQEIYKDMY
# Chain of Retinoic acid receptor RXR-alpha (Homo sapiens) (P19793 whole entry, looked up): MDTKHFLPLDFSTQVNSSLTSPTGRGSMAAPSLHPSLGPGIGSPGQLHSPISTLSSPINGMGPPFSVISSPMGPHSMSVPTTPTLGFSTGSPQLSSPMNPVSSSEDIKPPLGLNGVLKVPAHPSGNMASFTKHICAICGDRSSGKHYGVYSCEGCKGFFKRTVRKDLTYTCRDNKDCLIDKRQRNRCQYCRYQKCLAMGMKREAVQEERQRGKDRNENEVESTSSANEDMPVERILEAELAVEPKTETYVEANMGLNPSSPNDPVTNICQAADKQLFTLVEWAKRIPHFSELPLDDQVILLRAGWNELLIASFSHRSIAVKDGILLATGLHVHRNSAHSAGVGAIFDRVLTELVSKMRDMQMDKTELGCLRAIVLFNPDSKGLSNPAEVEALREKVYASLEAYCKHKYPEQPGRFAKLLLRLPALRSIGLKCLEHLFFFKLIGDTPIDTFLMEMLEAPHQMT
# Chain of Thyroid hormone receptor beta (Homo sapiens) (P10828 whole entry, looked up): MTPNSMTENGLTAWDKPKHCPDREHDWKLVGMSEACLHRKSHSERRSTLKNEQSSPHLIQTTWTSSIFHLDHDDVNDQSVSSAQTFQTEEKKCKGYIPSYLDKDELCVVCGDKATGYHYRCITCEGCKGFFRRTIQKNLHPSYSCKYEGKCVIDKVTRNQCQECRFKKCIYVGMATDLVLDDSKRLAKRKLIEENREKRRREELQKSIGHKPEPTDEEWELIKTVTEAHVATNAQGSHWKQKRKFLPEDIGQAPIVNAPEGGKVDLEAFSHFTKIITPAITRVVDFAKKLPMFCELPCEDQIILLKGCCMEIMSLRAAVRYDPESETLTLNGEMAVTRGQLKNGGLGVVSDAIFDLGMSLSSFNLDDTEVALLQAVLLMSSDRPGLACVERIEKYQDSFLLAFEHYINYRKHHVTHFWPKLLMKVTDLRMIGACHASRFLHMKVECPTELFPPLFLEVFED
# Chain of Nuclear receptor ROR-gamma (Homo sapiens) (P51449 whole entry, looked up): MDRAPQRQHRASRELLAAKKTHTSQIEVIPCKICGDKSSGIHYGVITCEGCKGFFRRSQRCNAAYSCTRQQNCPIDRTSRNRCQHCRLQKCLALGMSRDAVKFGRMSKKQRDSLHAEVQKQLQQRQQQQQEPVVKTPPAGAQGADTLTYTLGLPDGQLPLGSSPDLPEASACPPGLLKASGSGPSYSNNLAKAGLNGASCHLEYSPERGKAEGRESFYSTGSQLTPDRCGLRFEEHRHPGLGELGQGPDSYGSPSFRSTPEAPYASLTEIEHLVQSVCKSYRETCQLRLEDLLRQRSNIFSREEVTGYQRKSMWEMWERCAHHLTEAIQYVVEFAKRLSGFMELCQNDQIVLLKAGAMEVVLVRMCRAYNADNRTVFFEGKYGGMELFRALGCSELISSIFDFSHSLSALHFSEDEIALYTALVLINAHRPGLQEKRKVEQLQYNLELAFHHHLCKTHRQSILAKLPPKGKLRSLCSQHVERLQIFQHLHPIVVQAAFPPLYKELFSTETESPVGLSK
# Chain of Nuclear receptor subfamily 1 group I member 2 (Rattus norvegicus) (Q9R1A7 whole entry, looked up): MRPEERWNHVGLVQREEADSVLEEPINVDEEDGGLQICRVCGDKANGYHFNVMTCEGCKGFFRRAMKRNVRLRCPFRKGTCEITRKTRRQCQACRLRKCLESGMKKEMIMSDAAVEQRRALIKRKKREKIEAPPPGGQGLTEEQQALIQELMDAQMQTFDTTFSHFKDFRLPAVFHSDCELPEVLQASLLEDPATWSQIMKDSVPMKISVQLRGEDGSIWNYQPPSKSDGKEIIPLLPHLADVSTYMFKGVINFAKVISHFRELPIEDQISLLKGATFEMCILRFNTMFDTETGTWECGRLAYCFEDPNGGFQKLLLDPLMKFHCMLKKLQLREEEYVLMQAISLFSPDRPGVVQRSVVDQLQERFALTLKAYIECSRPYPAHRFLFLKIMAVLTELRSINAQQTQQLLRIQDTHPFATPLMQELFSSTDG
# Chain of Peroxisome proliferator-activated receptor gamma (Homo sapiens) (P37231 whole entry, looked up): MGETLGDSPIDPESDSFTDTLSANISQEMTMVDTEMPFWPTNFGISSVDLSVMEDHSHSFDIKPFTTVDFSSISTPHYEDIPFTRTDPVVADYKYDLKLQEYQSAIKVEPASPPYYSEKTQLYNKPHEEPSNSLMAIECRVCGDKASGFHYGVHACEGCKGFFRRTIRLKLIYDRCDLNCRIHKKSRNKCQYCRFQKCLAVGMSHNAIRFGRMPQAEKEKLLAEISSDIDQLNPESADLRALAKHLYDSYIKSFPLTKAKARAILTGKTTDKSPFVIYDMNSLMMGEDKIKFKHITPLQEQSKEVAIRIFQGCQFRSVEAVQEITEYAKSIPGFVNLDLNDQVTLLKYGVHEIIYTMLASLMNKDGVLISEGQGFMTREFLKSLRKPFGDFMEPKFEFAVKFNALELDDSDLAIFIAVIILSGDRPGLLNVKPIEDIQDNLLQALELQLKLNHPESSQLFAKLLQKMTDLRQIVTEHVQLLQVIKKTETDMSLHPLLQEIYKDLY
compound,measurement,setting,value
OC1CCC(C2CCCCC2)CC1 (stereo not given),activation,[1],0.637% (inactive)
same,outcome,[2],inactive
Cc1cc(C)cc(N)c1,activation,[1],-1.69% (inactive)
same,outcome,[2],inactive
CC(C)(C)c1n[nH]c(=O)n(N)c1=O,activation,[1],2.05% (inactive)
same,outcome,[2],inactive
COC(=O)CCCCC(=O)OC,activation,[1],-2.8% (inactive) and 3.47% (inactive) and -2.74% (inactive)
same,outcome,[2],inactive
NCCCCCCCCCCCC(=O)O,activation,[1],0.942% (inactive)
same,outcome,[2],inactive
FC(F)(F)c1ccccc1Cl,activation,[1],-1.54% (inactive)
same,outcome,[2],inactive
O=C(O)c1ccc(O)cc1O,activation,[1],1.07% (inactive) and -1.82% (inactive)
same,outcome,[2],inactive
CCCCNC(=O)OCC#CI,activation,[1],1.93% (inactive)
same,outcome,[2],inactive
same,Potency,[3],inactive
same,Potency,[4],inactive
same,max response,[5],2.86%
same,max response,[6],-22.6% (inactive)
same,activation,[7],-1.36% (inactive)
same,activation,[8],-10.9% (inactive)
same,max response,[9],-2.4% (inactive)
same,Potency,[10],inactive
same,outcome,[11],inactive
CN(c1c(Br)cc(Br)cc1Br)c1c([N+](=O)[O-])cc([N+](=O)[O-])cc1C(F)(F)F,activation,[1],1.9% (inactive)
same,outcome,[12],inactive
same,max response,[5],-24%
same,Potency,[6],8.91 µM (active)
same,Potency,[13],5.45 µM (active)
same,activation,[8],-7.94% (inactive)
same,max response,[9],-2.57% (inactive)
same,Potency,[10],inactive
same,Potency,[14],39.8 µM (active)
same,Potency,[15],7.08 µM (active)
same,max response,[16],-14.1% (inactive)
CC(C)OCC1CO1 (stereo not given),activation,[1],-0.0386% (inactive)
same,outcome,[2],inactive
CN(C)C=O,Potency,[17],inactive
same,activation,[1],-2.96% (inactive) and -2.36% (inactive) and -5.04% (inactive)
same,max response,[18],2.34% and -5.07% and -17.6%
O=S(=O)(O)c1cc(S(=O)(=O)O)c2c(N=Nc3ccccc3)c(O)ccc2c1,activation,[1],2.46% (inactive)
same,outcome,[2],inactive
CCc1nn(C)c(C(=O)NCc2ccc(C(C)(C)C)cc2)c1Cl,activation,[1],2.45% (inactive)
same,outcome,[12],inactive
same,Potency,[7],0.355 µM (active)
same,activation,[19],2.69% (inactive)
same,activation,[8],6.31% (inactive)
same,Potency,[10],inactive
same,max response,[14],-25.1% (inactive)
Cc1cc(C)c(N)cc1C,Potency,[20],inactive
same,activation,[1],-1.7% (inactive)
same,outcome,[2],inactive
same,Potency,[21],inactive
c1ccc2c(c1)ccc1c3ccccc3ccc21,activation,[1],-1.28% (inactive)
same,outcome,[2],inactive
same,Potency,[13],4.33 µM (active)
same,Potency,[8],11.2 µM (active)
O=C1c2ccccc2C(=O)N1SC(Cl)(Cl)Cl,activation,[1],6.44% (inactive)
same,outcome,[12],inactive
same,activation,[19],3.09% (inactive)
same,activation,[8],-3.47% (inactive)
same,max response,[9],9.12% (inactive)
same,outcome,[11],inactive
Cc1cc([N+](=O)[O-])ccc1N,Potency,[20],inactive
same,activation,[1],-0.935% (inactive)
same,outcome,[2],inactive
CCOC(=O)[C@H](C)Oc1ccc(Oc2nc3ccc(Cl)cc3o2)cc1,activation,[1],-2.5% (inactive)
same,Potency,[4],inactive
CN(C)c1ccc(Cc2ccc(N(C)C)cc2)cc1,Potency,[20],inactive
same,activation,[1],-1.47% (inactive)
same,outcome,[2],inactive
same,Potency,[13],inactive
Cc1nn(C)c(Oc2ccccc2)c1/C=N/OCc1ccc(C(=O)OC(C)(C)C)cc1,activation,[1],6.71% (inactive)
same,Potency,[13],0.154 µM (active)
CCCCC(CC)COP(=O)(OCC(CC)CCCC)OCC(CC)CCCC (stereo not given),Potency,[20],inactive
same,activation,[1],-0.972% (inactive)
same,outcome,[2],inactive
Nc1c(N=Nc2ccc(S(=O)(=O)CCOS(=O)(=O)O)cc2)c(S(=O)(=O)O)cc2cc(S(=O)(=O)O)c(N=Nc3ccc(S(=O)(=O)CCOS(=O)(=O)O)cc3)c(O)c12,activation,[1],4.58% (inactive)
same,outcome,[2],inactive
